From PubChem BioAssay (NCATS) come the findings set out here.

Values joined by “and” are separate entries in the source; they are usually repeats but may differ in a detail not shown here. Identical values can stand only once. Inconclusive results are not listed. A number with no mark means an inactive call. Active and inactive are the calls of the source. Unless noted, calls come from the whole dose curve; as a rule, active = well fitted curve in the direction sought with a large enough effect; inconclusive = small, poorly fitted or top-dose-only effect, or another doubt; inactive = no such curve, though single readings can be large; an effect the other way counts as inactive or inconclusive.

For assay [1], the target named is Cellular tumor antigen p53 (Homo sapiens) (UniProt P04637). Description: Primary qHTS for small molecule compounds that upregulate eGFP-tagged delta133p53alpha (in N-terminal) cells. (AID 2060322).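 For activation: cells pre-induced with doxycycline then dosed without doxycycline; series mostly up to about 56 µM; 0% = DMSO vehicle and 100% = reference activator.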 Note: nearly all actives have a fitted effect of over 75% in size. Note: potency is the fitted concentration of half-maximal effect. The conditions noted are these: NCI-H358 eGFP-delta133p53alpha fluorescence, 24 h; activation: hits give high values. The method, boiled down: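 NCI-H358 cells pre-induced 24 h with 10 ng/ml doxycycline for eGFP-delta133p53alpha, plated dox-free and exposed 24 h at 37C to titrated compounds. Fixed, Hoechst-stained; gated GFP peak intensity by laser scanning cytometry, normalized to DMSO (0%) and 57.5 uM 5-azacytidine (100%).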
On the technique in general: Quantitative high-throughput screening tests each substance at several concentrations.

For assay [2], the target named is Aldehyde dehydrogenase, mitochondrial (Homo sapiens) (UniProt P05091). Description: qHTS for Inhibitors of the Aldehyde Dehydrogenase Family (ALDH2) Confirmatory screens (AID 2061303; active = well fitted inhibition curve with a large enough effect; title and protocol of this record describe different tests; note: nearly all actives have a fitted effect of over 45% in size; note: potency is the fitted concentration of half-maximal effect).
Assay [3] has the same target. As to the kind of experiment: qHTS for Inhibitors of the Aldehyde Dehydrogenase Family (ALDH2) Primary screen (AID 2061308). Note: nearly all actives have a fitted effect of over 55% in size. Note: potency is the fitted concentration of half-maximal effect.
Assay [4] concerns the target Retinaldehyde dehydrogenase 3 (Homo sapiens) (UniProt P47895). As to the kind of experiment: qHTS for Inhibitors of the Aldehyde Dehydrogenase Family (ALDH1A3) Primary screen (AID 2061315).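 Note: plate controls were DMSO vehicle for no effect and reference inhibitor for full effect.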
The target of assay [5] is Retinal dehydrogenase 2 (Homo sapiens) (UniProt O94788). Description: qHTS for Inhibitors of the Aldehyde Dehydrogenase Family (ALDH1A2) Confirmation screens (AID 2061314). Note: potency is the fitted concentration of half-maximal effect; nearly all actives have a fitted effect of over 65% in size.
Assay [6] deals with Aldehyde dehydrogenase 1A1 (Homo sapiens) (UniProt P00352). As to the kind of experiment: qHTS for Inhibitors of the Aldehyde Dehydrogenase Family (ALDH1A1) Confirmatory screens (AID 2061316). Note: nearly all actives have a fitted effect of over 65% in size. Note: potency is the fitted concentration of half-maximal effect.
Assay [7] can be described thus: BET inhibitor-based combinations targeting novel dependencies in MECOM-rearranged (r) AML: SET-2 cell line (AID 2202231).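 Note: plate controls were DMSO treated cells for no effect and wells without cells for full effect; nearly all actives have a fitted effect of over 35% in size.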 Conditions: SET-2 AML cells viability, CellTiter-Glo luminescence, 48 h; viability: hits give low values, series mostly up to about 46 µM. The method, boiled down:
(§1)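 AML cell lines seeded at 500 cells/well, treated with 11-point dose curves for 48 h. Viability by CellTiter-Glo luminescence, normalised to DMSO and empty wells; activity expressed as AUC and per-cell-line Z-transformed AUC.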
A general note: Cellular ATP, detected with luciferase, serves as a proxy for viable cell number.

A short description of assay [8]: BET inhibitor-based combinations targeting novel dependencies in MECOM-rearranged (r) AML: MV-4-11 cell line (AID 2202233). Note: potency is the fitted concentration of half-maximal effect; nearly all actives have a fitted effect of over 45% in size. The method, boiled down: (§2)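 Cells at 500/well were exposed for 48 hr to MIPE v5.0 drugs as 11-point dose curves. Viability was read by CellTiter-Glo luminescence and normalized to DMSO and empty-well controls. Activity was expressed as AUC and per-cell-line Z-AUC.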

Assay [9] in a line: BET inhibitor-based combinations targeting novel dependencies in MECOM-rearranged (r) AML: UCSD-AML1 cell line (AID 2202235).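 Note: series mostly up to about 46 µM; plate controls were DMSO vehicle wells for no effect and blank wells for full effect; nearly all actives have a fitted effect of over 40% in size.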 The method, boiled down: as §2
Assay [10] in a line: BET inhibitor-based combinations targeting novel dependencies in MECOM-rearranged (r) AML: AML-191 cell line (AID 2202236; note: potency is the fitted concentration of half-maximal effect; nearly all actives have a fitted effect of over 35% in size). The method, boiled down: as §1
A short description of assay [11]: qHTS for Inhibitors of the Aldehyde Dehydrogenase Family (ALDH1A2, ALDH1A3, ALDH2, ALDH3A1) (AID 2061307). Note: test system not described further here; potency is the fitted concentration of half-maximal effect; nearly all actives have a fitted effect of over 50% in size.
Assay [12] has as its target Retinaldehyde dehydrogenase 3 (Homo sapiens) (UniProt P47895). Description: qHTS for Inhibitors of the Aldehyde Dehydrogenase Family (ALDH1A3) Confirmatory screens (AID 2061311). Note: potency is the fitted concentration of half-maximal effect; nearly all actives have a fitted effect of over 60% in size.
Assay [13] has the same target. As to the kind of experiment: qHTS for Inhibitors of the Aldehyde Dehydrogenase Family (ALDH1A3) Validation screen (AID 2061312). Note: nearly all actives have a fitted effect of over 45% in size. Note: potency is the fitted concentration of half-maximal effect.

Sequence of Cellular tumor antigen p53 (Homo sapiens) (P04637 whole entry, looked up): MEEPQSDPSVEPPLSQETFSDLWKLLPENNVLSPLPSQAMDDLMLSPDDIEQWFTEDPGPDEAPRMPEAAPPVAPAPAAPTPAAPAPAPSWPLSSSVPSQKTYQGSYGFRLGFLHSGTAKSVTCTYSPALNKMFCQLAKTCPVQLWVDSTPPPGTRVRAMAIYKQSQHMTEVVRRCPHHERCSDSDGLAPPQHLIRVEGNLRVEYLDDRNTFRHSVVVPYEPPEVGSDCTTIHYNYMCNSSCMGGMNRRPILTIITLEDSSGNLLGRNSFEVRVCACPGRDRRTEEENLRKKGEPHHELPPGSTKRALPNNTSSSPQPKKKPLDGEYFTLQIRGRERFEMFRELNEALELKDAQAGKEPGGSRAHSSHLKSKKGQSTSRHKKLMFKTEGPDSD

As to `OCC(O)C(c1c[nH]c2ccccc12)c1c[nH]c2ccccc12` (centres undefined), in assay [1], the activation was -8.93%. For the same compound, the Potency result in [2], in assay [3] and in assay [4] was “inactive” in each case.
Regarding `C/C=C/C=C/c1cc2c(C=O)c(O)c(CC=C(C)C)cc2o1`, the Potency was 26.9 µM (active) in assay [1]; 11.3 µM (active) in assay [2]; 28.2 µM (active) in assay [3]; 10.1 µM (active) in assay [5]; 11.3 µM (active) in [6]. In addition, in assay [4], the Potency result is “inactive”.
What is called viability is a read-out of living cells in per cent, often relative to untreated cells. As for `Cn1cc(-c2ccc3ncc(Cc4ccc5ncccc5c4)n3n2)cn1`, the activation in assay [1] was 15.2% and 9.55%. For the same compound, the Potency entry in assay [2], in assay [3], in assay [4], in assay [6] and in assay [9] was “inactive” each time. Besides, the viability in assay [7] was 105%. The Potency in assay [8] was 18.6 µM (active); in assay [10], 13.2 µM (active).
In the case of `N#Cc1ccc2[nH]cc(CCCCN3CCN(c4ccc5oc(C(N)=O)cc5c4)CC3)c2c1`, the activation in assay [1] was 11.5%. Moreover, the Potency was 2.24 µM (active) in assay [11], 15.8 µM (active) in [12] and 15.8 µM (active) in assay [5]. In addition, the Potency entry in assay [3], in assay [13] and in [4] was “inactive” in each case.
Consider `CN(C)c1cccc(Oc2cnc(Nc3cccc(O)c3)nc2)c1`, for which the activation in assay [1] is 2.86%. Further, in assay [2], the Potency result is “inactive”. The Potency in assay [13] was 8.91 µM (active).
